Source: PubChem BioAssay (The Scripps Research Institute Molecular Screening Center)
Hits are enriched below; roughly 1.1% of the tested compounds scored in any of these assays.
OPRM1-OPRD1 inv: inverse agonists of MOR-DOR heterodimerization, primary screen, cell-based, luminescence | cell-based MOR-DOR heterodimer luminescence, inverse agonism | inhibition, % at 9.3 µM | 340,000 compounds, 0.21% hits; in the data active = inhibition above about 22%, passing the limit was not always enough
Target sequence (P35372 whole entry, looked up): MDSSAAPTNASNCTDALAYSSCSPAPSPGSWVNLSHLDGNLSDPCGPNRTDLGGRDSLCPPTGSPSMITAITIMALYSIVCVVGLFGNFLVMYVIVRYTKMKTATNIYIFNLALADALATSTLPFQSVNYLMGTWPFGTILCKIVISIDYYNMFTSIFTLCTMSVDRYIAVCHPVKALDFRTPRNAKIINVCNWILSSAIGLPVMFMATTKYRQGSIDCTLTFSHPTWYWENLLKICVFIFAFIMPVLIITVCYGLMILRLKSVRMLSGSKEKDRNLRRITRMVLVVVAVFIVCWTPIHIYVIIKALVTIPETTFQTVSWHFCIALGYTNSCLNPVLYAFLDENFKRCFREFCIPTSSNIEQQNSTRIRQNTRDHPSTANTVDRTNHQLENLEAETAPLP
Target sequence (P41143 whole entry, looked up): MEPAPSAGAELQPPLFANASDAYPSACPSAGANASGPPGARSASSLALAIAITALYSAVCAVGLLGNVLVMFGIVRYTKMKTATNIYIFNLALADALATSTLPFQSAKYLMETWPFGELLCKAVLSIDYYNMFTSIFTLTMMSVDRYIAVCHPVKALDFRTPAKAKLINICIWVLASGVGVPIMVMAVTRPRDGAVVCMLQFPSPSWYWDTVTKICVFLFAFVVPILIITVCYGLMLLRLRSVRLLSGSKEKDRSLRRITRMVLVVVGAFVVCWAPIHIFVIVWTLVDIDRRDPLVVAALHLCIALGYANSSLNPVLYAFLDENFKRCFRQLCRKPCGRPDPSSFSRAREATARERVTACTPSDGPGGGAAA
MOR-DOR ag: agonists of OPRM1-OPRD1 heterodimerization, primary screen, cell-based, luminescence; Mu-type opioid receptor (Homo sapiens) + Delta-type opioid receptor (Homo sapiens), …; cells; activation, % at 9.3 µM; 340,000 compounds, 0.3% hits
HTR5A ag ctr: HTR5A agonists in luminescence cell assay, primary screen, counter-screen for OPRM1-OPRD1 heterodimer agonist project, full-deck HTS. cell-based. 340,000 compounds, 0.61% hits. activation, % at 9.3 µM; in the data active = activation mostly above about 9.5%, no sharp cut-off; inactive = mostly below about 7.6%
HTR5A inv ag: HTR5A inverse agonists in luminescence cell assay, primary screen, counter-screen for OPRM1-OPRD1 heterodimer inverse agonist project, full-deck HTS; 5-hydroxytryptamine receptor 5A (Homo sapiens), P47898; HTR5A cell line, inverse agonism; inhibition, % at 9.3 µM; 340,000 compounds, 0.083% hits; in the data active = inhibition mostly above about 23%, no sharp cut-off; inactive = mostly below about 18%
OPRM1-D1 ag cf: agonists of MOR-DOR heterodimerization, confirmation, cell-based, luminescence; cells, luminescence complementation; 830 compounds, 45% hits; shares compounds with MOR-DOR ag; AID 504904, 2011; activation, % at 9.3 µM
HTR5A ag counter: HTR5A agonists in cells, counter-screen for OPRM1-OPRD1 heterodimer agonist project, cell-based, luminescence. shares compounds with MOR-DOR ag. HTR5A agonist counterscreen. activation, % at 9.3 µM. 830 compounds, 8% hits; in the data active = activation above about 17%
Each line names hits and unclear results; the compound was inactive in the other large screens (follow-up assays come after a bar, where shown). Cut-off read from the data, not from the text of the source, unless noted: active = activation above about 18%; inactive = the rest.

COc1ccccc1N1CCN(C(c2cccs2)C(C)NC(=O)c2cccs2)CC1 (stereo unspecified)	MOR-DOR ag 23.4 | OPRM1-D1 ag cf inactive | HTR5A ag counter inactive
COc1ccc2c(Cl)c(-c3nnc(SCC(N)=O)n3C)sc2c1	none
O=C1C=C(NCCc2cc(Br)c(O)c(Br)c2)C(=O)c2ncccc21	MOR-DOR ag 35.8 | OPRM1-D1 ag cf inactive | HTR5A ag counter inactive
COc1ccc(OC)c(NS(=O)(=O)c2ccc(-c3coc(C)n3)cc2)c1	none
CCCCN(C)CCNC(=O)c1ccc2c(c1)NC(=O)C(N1CCCCC1)S2 (stereo unspecified)	HTR5A ag ctr 12
C[C@H](CO)N1C[C@H](C)[C@@H](CN(C)Cc2ccc(-c3ccccc3)cc2)Oc2c(NC(=O)Nc3ccc4c(c3)OCO4)cccc2C1=O	none
COc1cc(CNc2ccc(O)cc2)cc(Br)c1OCc1ccccc1F	MOR-DOR ag 28 | OPRM1-D1 ag cf inactive | HTR5A ag counter inactive
COC(=O)C1=C(C)N(Cc2ccccc2)C(=NCCc2c[nH]c3ccccc23)N[C@H]1c1cccc(C(F)(F)F)c1	MOR-DOR ag 22 | OPRM1-D1 ag cf inactive | HTR5A ag counter inactive
COc1cc(/C=C2\SC(N3CCC(C)CC3)=NC2=O)ccc1O	none
CC(C)c1cc(C(=O)N2CCCC(N3CCN(c4ccc(F)cc4)CC3)C2)n(C)n1 (stereo unspecified)	HTR5A ag ctr 10
COc1ccc(OC)c(C=Nc2ccccc2-c2nc3ccccc3[nH]2)c1	none
CC(C)(C)C(=O)OCc1nc(-c2ccc(F)cc2)cs1	none
CC1=CC(=O)C(C(C)C)=C/C1=N/OS(=O)(=O)c1ccccc1	MOR-DOR ag 205.5, HTR5A ag ctr 30.4 | OPRM1-D1 ag cf 82.6 | HTR5A ag counter 28.6
CSCCC(NC(=O)OCc1ccccc1)C(=O)NCc1cccnc1 (stereo unspecified)	none
Cc1cc(C)c(NC(=O)Cn2nnc(C(=O)NCc3cccs3)c2N)c(C)c1	MOR-DOR ag 22 | OPRM1-D1 ag cf inactive | HTR5A ag counter inactive
NC(CSC1(c2cccc3ccccc23)c2ccccc2-c2ccccc21)C(=O)O (stereo unspecified)	none
O=C(Nc1ccc(Cl)c(-c2nc3ccccc3[nH]2)c1)c1ccc2c(c1)OCO2	none
CCC(c1ccccc1)C(CC)c1cc(O)c(O)c(O)c1 (stereo unspecified)	MOR-DOR ag 18.1 | OPRM1-D1 ag cf inactive | HTR5A ag counter inactive
COc1ccc(NC(=O)CC2C(=O)N(c3ccc(Cl)cc3)C(=S)N2NC(=O)c2cccc(F)c2)cc1 (stereo unspecified)	none
O=C(NCCc1ccccn1)c1ccc(OC2CCN(CCc3ccccc3)CC2)cc1	none
CCN(CC(=O)NCc1ccc(F)cc1)C(=O)c1ccc(C(=O)c2ccccc2)cc1	none
O=C(CSc1ncn[nH]1)Nc1ncc(C(F)(F)F)cc1Cl	none
O=C(COC(=O)CCOc1ccccc1)NCCc1ccccc1	none
COCCN=C1N[C@@H](c2cccc(C(F)(F)F)c2)C(C(=O)OC)=C(C)N1Cc1ccccc1	none
O=C(COC(=O)Cc1ccccc1F)Nc1cccc(S(=O)(=O)NC2=NCCCCC2)c1	none
COc1cc(C2C=C(Nc3ccccc3)C(=O)N2c2ccccc2)ccc1O (stereo unspecified)	none
C=CCNc1nc(N(c2ccccc2)c2ccccc2)nc(-n2ccnc2)n1	HTR5A ag ctr 12
O=c1ccc2cc(S(=O)(=O)N3CCN(c4ccccc4)CC3)ccc2[nH]1	none
CCN(C(=O)COC(=O)CNC(=O)c1ccc(Cl)cc1Cl)c1c(N)n(Cc2ccccc2)c(=O)[nH]c1=O	none
CC1CCN(CC(=O)N2CCCc3c2c(=O)oc2ccc(OCc4ccccc4)cc32)CC1	MOR-DOR ag 27, HTR5A ag ctr 13 | OPRM1-D1 ag cf 32 | HTR5A ag counter inactive
CCSc1nnc2ccc(-c3ccc(OC)c(OC)c3)nn12	none
CCc1nnc(NC(=O)CCS(=O)(=O)c2ccc(C)cc2)s1	none
O=C(Nc1ccc2c(c1)CCC2)c1cnn2c1NC(c1ccco1)CC2C(F)(F)F (stereo unspecified)	MOR-DOR ag 23 | OPRM1-D1 ag cf inactive | HTR5A ag counter inactive
CCc1ccc(NC(=O)Nc2ccc3c(c2)N(C)C(=O)CS3)cc1	MOR-DOR ag 96.3 | OPRM1-D1 ag cf 55.0 | HTR5A ag counter inactive
CC(CC(=O)O)Nc1ccccc1O (stereo unspecified)	none
Cc1ccc(-n2c([S-])c(C(=O)Nc3ccc(OC(F)F)cc3)[n+]3ccc(C(=O)NCCO)cc23)cc1C	MOR-DOR ag 18.6 | OPRM1-D1 ag cf inactive | HTR5A ag counter inactive
Cn1nc(C(=O)OCC(=O)N2CCc3ccccc32)c2ccccc2c1=O	none
CCOC(=O)/C(=C\c1ccccc1)C(=O)c1cc(C(C)=O)c(Nc2ccccc2)s1	none
COCCC(=O)N1CCC(Oc2ccc(C(=O)NC3CCCCC3)cc2)CC1	none
CCN(CC(=O)Nc1c(F)cccc1F)C(=O)CC1CCCC1	HTR5A ag ctr 11
CCc1ccccc1S(=O)(=O)Cc1ccc(C(=O)NCc2ccc3c(c2)OCO3)o1	none
COc1ccc(-c2nc(CN3CCC(C(=O)NC4CCCC4)CC3)c(C)o2)cc1OC	MOR-DOR ag 110 | OPRM1-D1 ag cf 18 | HTR5A ag counter inactive
Nc1nonc1C(=O)NCCNCc1c(OCc2ccccc2F)ccc2ccccc12	MOR-DOR ag 22 | OPRM1-D1 ag cf 121 | HTR5A ag counter inactive
O=C1c2cccc3cccc(c23)C(=O)N1c1ccc(O)cc1	none
N#CCC(=O)N/N=C/c1cn(Cc2ccc(Cl)cc2Cl)c2ccccc12	MOR-DOR ag 20.4 | OPRM1-D1 ag cf inactive | HTR5A ag counter inactive
CCOc1ccc(NC(=S)Nc2ccc3nsnc3c2)cc1	MOR-DOR ag 22 | OPRM1-D1 ag cf inactive | HTR5A ag counter inactive
COc1ccc(NC(=O)c2cc(-c3ccco3)nc3ccccc23)cc1	MOR-DOR ag 50 | OPRM1-D1 ag cf 22 | HTR5A ag counter 20
CCN1C(c2ccccc2)=C(c2ccccc2)S/C1=C/C=C1\SC(=S)N(C)C1=O	MOR-DOR ag 47.7 | OPRM1-D1 ag cf 441.1 | HTR5A ag counter 29.2
CCc1ccc(C(=O)C(C)OC(=O)c2nn(C)c(=O)c3ccccc23)cc1 (stereo unspecified)	none
